Inconclusive results are not listed. Values without a mark were called inactive. Active and inactive are the calls of the source. The call rests on the fitted dose curve; in most records, active means well fitted inhibition curve with a large enough effect; inconclusive means small, poorly fitted or top-dose-only effect, or effect the other way; inactive means flat fitted curve, though single readings scatter.
Molecular target: Ubiquitin carboxyl-terminal hydrolase 2 (Homo sapiens) (UniProt O75604)
Sequence (O75604 whole entry, looked up): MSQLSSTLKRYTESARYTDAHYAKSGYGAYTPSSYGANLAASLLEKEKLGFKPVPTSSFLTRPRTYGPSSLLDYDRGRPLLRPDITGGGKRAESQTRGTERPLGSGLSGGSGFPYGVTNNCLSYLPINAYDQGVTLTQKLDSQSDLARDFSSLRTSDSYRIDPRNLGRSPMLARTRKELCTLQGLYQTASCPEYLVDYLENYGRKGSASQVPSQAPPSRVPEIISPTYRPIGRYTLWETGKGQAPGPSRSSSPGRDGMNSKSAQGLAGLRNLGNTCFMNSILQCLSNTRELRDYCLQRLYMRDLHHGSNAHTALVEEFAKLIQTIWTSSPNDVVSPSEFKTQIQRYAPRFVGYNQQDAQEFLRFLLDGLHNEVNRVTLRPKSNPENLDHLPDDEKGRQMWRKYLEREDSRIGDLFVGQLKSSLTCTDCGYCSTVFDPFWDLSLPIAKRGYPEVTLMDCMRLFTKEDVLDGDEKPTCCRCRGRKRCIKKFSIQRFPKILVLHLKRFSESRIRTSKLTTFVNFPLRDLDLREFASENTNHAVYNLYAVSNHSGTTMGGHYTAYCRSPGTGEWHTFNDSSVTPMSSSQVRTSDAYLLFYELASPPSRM
Assay: Confirmation Assay for Inhibitors of Ubiquitin-specific Protease USP2a Using CHOP2 as the Reporter; further: nearly all actives have a fitted effect of over 55% in size;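 on activity change, negative = inhibition: plate controls were DMSO wells for no effect and full inhibition by NEM control for full effect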
Conditions: USP2 core, Ub-CHOP2 coupled reporter fluorescence; series mostly up to 38.3 µM; activity change, negative = inhibition: at the top concentration
Method in brief: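 USP2 core (10 nM final) was preincubated with compound for 30 min at RT in Tris-HCl pH 8.0, CaCl2, beta-mercaptoethanol, CHAPS. Ub-CHOP2 and reporter substrate (25 nM final each) were added, and fluorescence (Ex 485/Em 531 nm) was read after 60 min.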
Potency means the concentration at half of the fitted maximal effect.

Row | Structure (SMILES) | activity change, negative = inhibition | Potency
1 | COc1ccc(-c2nc(C#N)c(NCC3CCCO3)o2)cc1OC (stereo not given) | -2.32% | –
2 | Cc1ccc(Nc2cc(C)nc(NCc3ccccc3)n2)cc1 | -2.23% | –
3 | Cc1ccc(CN2C(=O)N/C(=C\c3cccn3-c3cccc(C(=O)O)c3)C2=O)cc1 | 1.47% | –
4 | Cc1ccc(-c2nc(N/N=C/c3ccncc3)c3ccccc3n2)cc1 | -3.08% | –
5 | O=C(OCC(=O)N1CCCCC1)c1cc2ccccc2cc1O | -2.25% | –
6 | O=C(N/N=C/c1ccc(-c2ccc(S(=O)(=O)Nc3ncccn3)cc2)o1)c1cc2ccccc2cc1O | – | 9.27 µM (active)
7 | O=C(Nc1ccc2nc(-c3ccco3)c(-c3ccco3)nc2c1)N1CCN(c2ccccn2)CC1 | – | 16.5 µM (active)
8 | O=C(CSc1nnnn1-c1ccc(F)cc1)c1ccc(O)c(O)c1 | -2.57% | –
9 | COc1ccc(/C=C(\NC(=O)c2ccc(OC)c(OC)c2)C(=O)N2CCN(C)CC2)cc1 | -1.18% | –
10 | CC(C(=O)Nc1ccc(C(=O)O)c(O)c1)N1C(=O)/C(=C\c2ccco2)SC1=S (stereo not given) | – | 16.5 µM (active)
11 | COc1cc(-c2nc(-c3ccc4c(c3)-c3ccccc3S4(=O)=O)c(-c3ccccc3)[nH]2)cc(OC)c1O | -1.03% | –
12 | COc1ccc(CCN2CC(C#N)=C3c4cc(OC)c(OC)cc4CCN3C2)cc1OC | -0.858% | –
13 | O=[N+]([O-])c1c(NCCO)cc(N2CCN(Cc3ccc4c(c3)OCO4)CC2)c2nonc12 | 0.18% | –
14 | FC(F)(F)c1cnc2c(c1)Nc1ccccc1S2 | 0.666% | –
15 | Cc1cc(C(=O)Nc2ccccc2N2CCOCC2)c2ccccc2n1 | 1.25% | –
16 | CC(C)CC(=O)Nc1cccc(-c2nc3ccccc3o2)c1 | -1.67% | –
17 | COc1ccc2[nH]c(=O)c(CN(C)C(=O)C3CCCCC3)cc2c1 | -0.262% | –
18 | CCCCCCCCCC[N+](C)(C)CC/C=C1/c2ccccc2Sc2ccc(Cl)cc21 | – | 13.1 µM (active)
19 | N=C1C(c2nc3ccccc3c(=O)[nH]2)=C(O)CN1CCc1ccccc1 | 0.0409% | –
20 | CC1CCc2c(sc3nc(CN4CCOCC4)nc(NS(=O)(=O)c4cccc([N+](=O)[O-])c4)c23)C1 (stereo not given) | -11.3% | –

Row | Structure (SMILES) | activity change, negative = inhibition | Potency
21 | C=C(C)COc1ccc(-c2[nH]ncc2Oc2ccccc2OCC)c(O)c1 | 0.628% | –
22 | Cc1ccc(C)c(OCC(=O)Nc2cc(NC(=O)COc3cc(C)ccc3C)cc(C(=O)O)c2)c1 | -15.4% | –
23 | COc1ccc(NC(=O)CSc2nc(O)cc(=O)n2-c2ccc(OC)cc2)cc1 | -2.82% | –
24 | CCOc1ccc2[nH]c(=O)c(CN(CCc3ccccc3)C(=O)c3cnccn3)cc2c1 | -3.4% | –
25 | Cc1cc(C)n2nc(S(=O)(=O)NCCc3ccccc3)nc2n1 | -0.0643% | –
26 | CCCn1c(N2CCN(Cc3cccc(C)c3)CC2)nc2c1c(=O)[nH]c(=O)n2C | -0.381% | –
27 | Cc1ccc(S(=O)(=O)N2[C@@H](c3ccc(C(C)(C)C)cc3)C(C(=O)O)=CC[C@H]2c2ccc(C(C)C)cc2)cc1 | – | 9.27 µM (active)
28 | CN(C)CCCN1C(=O)C(=O)/C(=C(/O)c2ccncc2)C1c1cccnc1 (stereo not given) | -0.824% | –
29 | COc1ccc(Cl)cc1S(=O)(=O)Nc1cccc(C(=O)O)c1 | 0.617% | –
30 | CCOc1cc(/C=C/c2nc3cc(C)c(C)cc3s2)ccc1OCC(=O)N1CCOCC1 | -0.93% | –
31 | Cc1cccc2c1N(CCCOc1ccc(C(C)(C)C)cc1)C(=O)C2=O | -3.62% | –
32 | FC(F)Sc1ccc(NC(=S)NC2CCCCC2)cc1 | 2.42% | –
33 | Cn1c(SCc2nc3ccccc3s2)nnc1-c1cccs1 | 2.39% | –
34 | Cn1cccc1CC(=O)N/N=C/C=C/c1ccco1 | -10.7% | –
35 | Cc1nc2cc3ccccc3cc2c(=O)[nH]1 | 2.06% | –
36 | Cc1noc(/C=C/c2ccco2)c1S(=O)(=O)N1CCC(C(=O)N(C)Cc2ccccc2)CC1 | – | 14.7 µM (active)
37 | CCOC(=O)Nc1ccc(S(=O)(=O)Nc2cc(C)nc(C)n2)cc1 | 1.06% | –
38 | Clc1ccccc1-c1nnc2sc(-c3cccs3)nn12 | -1.13% | –
39 | C#CCOCCOCCOCCNc1nc(N2CCN(C(=O)CCCCCCCCCCNC(=O)[C@H](CO)n3cc(CCCSC)nn3)CC2)nc(N2CCN(C(=O)CCCCCCCCCCNC(=O)[C@H](CCCN=C(N)N)n3cc(C[C@@H](C)CC)nn3)CC2)n1 | – | 18.5 µM (active)
40 | CS(=O)(=O)c1ccc(C(=O)Nc2nc(-c3ccco3)c(-c3ccco3)s2)cc1 | -4.86% | –

Reference: PubChem BioAssay AID493168 (National Center for Advancing Translational Sciences (NCATS), 2011)
